Test systems include NCI-H23 lung; NCI-H226 lung; NCI-H322M lung; HOP-62 NSCLC; NCI-H460 lung; HOP-92 NSCLC; A549/ATCC NSCLC; 786-0 renal; COLO 205 colon; DU-145 prostate; K-562 leukemia; MALME-3M melanoma; MDA-MB-231 breast; RXF 393 renal; SF-268 CNS; SF-295 CNS; SF-539 CNS; UACC-257 melanoma; M14 melanoma.
Common to all, as to assay: NCI-60 one-dose screen, 48 h (100 = growth as untreated, 0 = no growth, -100 = all killed)
What all share (conditions): 10 µM unless noted

This is part of a sample that, as a whole, favours compounds with a hit. Of some 83,000 tested, about 20% had one in any assay.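 Growth was measured after 48 h exposure to one concentration of compound in 96-well plates. Values under 10 count as active.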 Values without a mark were called inactive. Active and inactive are the calls of the source.

With `O=C(C(=O)c1cc(Br)ccc1O)c1cc(Br)ccc1O`, the growth with NCI-H23 lung is 19.8%; with NCI-H226 lung it was 90.9%; with NCI-H322M lung, 67.6%; in the assay with HOP-62 NSCLC, 50.3%; with NCI-H460 lung it was 39%; in the assay on HOP-92 NSCLC it was 25.4%. The growth in the assay with A549/ATCC NSCLC is 50.7%; in the assay on 786-0 renal, 61.2%; in the assay on COLO 205 colon it was 100%; in the assay on DU-145 prostate it was 67.7%; in the assay on K-562 leukemia, 42.8%; in the assay on MALME-3M melanoma, 31.2%. In addition, the growth in the assay with MDA-MB-231 breast was 64.8%; with RXF 393 renal it was 65.7%; in the assay with SF-268 CNS it was 38.1%; in the assay with SF-295 CNS, 67.9%; in the assay on SF-539 CNS, 53.2%; in the assay with UACC-257 melanoma, 43.1%. Besides, the growth in the assay on M14 melanoma was 66.9%.

In the case of `COc1cc(/C=C/C(=O)c2c(C)n([O-])c3ccc(Cl)cc3[n+]2=O)cc(OC)c1OC`, the growth in the assay on NCI-H23 lung was 81.7%; in the assay with NCI-H226 lung, 80.7%; in the assay with NCI-H322M lung, 90.5%; in the assay on HOP-62 NSCLC it was 110%; in the assay with NCI-H460 lung, 64.3%; in the assay with HOP-92 NSCLC, 78.6%. For the same compound, the growth with A549/ATCC NSCLC was 71.7%; in the assay with 786-0 renal, 94.4%; in the assay on COLO 205 colon it was 86.8%; in the assay on DU-145 prostate, 66.8%; with K-562 leukemia, 45.8%; in the assay on MALME-3M melanoma, 78.7%. Moreover, the growth in the assay on MDA-MB-231 breast was 78.5%; in the assay on RXF 393 renal, 42.6%; in the assay on SF-268 CNS it was 74%; in the assay with SF-295 CNS, 114%; with SF-539 CNS, 96.9%; in the assay with UACC-257 melanoma, 81.3%. Besides, the growth in the assay with M14 melanoma was 78.4%.

For the compound `C[C@H](C(=O)N[C@@H](Cc1ccc(-c2ccccc2)cc1)C(=O)NC1CC(C)(C)N(C)C(C)(C)C1)c1ccc(-c2ccccc2)c(F)c1`, the growth with NCI-H23 lung is -71% (active); with NCI-H226 lung, -49.1% (active); with NCI-H322M lung, -62.3% (active); with HOP-62 NSCLC, -73.5% (active); with NCI-H460 lung, -75.8% (active); with HOP-92 NSCLC, -75.5% (active). Besides, the growth is -79.1% (active) in the assay on A549/ATCC NSCLC; -91.3% (active) in the assay on 786-0 renal; -69.6% (active) in the assay on COLO 205 colon; -83.1% (active) in the assay with DU-145 prostate; -56.9% (active) with K-562 leukemia; -71.5% (active) in the assay on MALME-3M melanoma. The growth is -68.5% (active) in the assay with MDA-MB-231 breast; -73.2% (active) in the assay on RXF 393 renal; -70.9% (active) in the assay on SF-268 CNS; -66% (active) in the assay on SF-295 CNS; -79.5% (active) with SF-539 CNS; -66.2% (active) with UACC-257 melanoma. Further, the growth in the assay with M14 melanoma was -82.6% (active).

Consider `COc1ccc2c3c(ccc2c1)C(=O)/C(=C\O)CC3`, for which the growth is 96.7% in the assay with NCI-H23 lung; 106% in the assay on NCI-H226 lung; 110% in the assay with NCI-H322M lung; 114% in the assay on HOP-62 NSCLC; 102% with NCI-H460 lung; 96.4% in the assay on HOP-92 NSCLC. The growth in the assay with A549/ATCC NSCLC was 109%; in the assay with 786-0 renal, 103%; in the assay on COLO 205 colon, 105%; in the assay on DU-145 prostate, 111%; in the assay on K-562 leukemia, 82.7%; with MALME-3M melanoma it was 135%. Also, the growth is 102% in the assay with MDA-MB-231 breast; 119% in the assay with RXF 393 renal; 93.6% in the assay with SF-268 CNS; 107% with SF-295 CNS; 96.4% in the assay on SF-539 CNS; 101% in the assay with UACC-257 melanoma. Moreover, the growth in the assay with M14 melanoma is 122%.

Take `Cc1n(Cc2ccc3ccccc3c2)cc[n+]1Cc1ccc2ccccc2c1`: the growth with NCI-H23 lung is 5.53% (active); in the assay with NCI-H226 lung, 19%; in the assay with NCI-H322M lung, 48.9%; with HOP-62 NSCLC it was 18%; with NCI-H460 lung it was 9.12% (active); in the assay on HOP-92 NSCLC, -20.3% (active). The growth in the assay with A549/ATCC NSCLC was 42.3%; in the assay with 786-0 renal, 34%; with COLO 205 colon, -57.2% (active); in the assay with DU-145 prostate, 35.2%; with K-562 leukemia it was 10.2%; with MALME-3M melanoma, -20.9% (active). The growth in the assay with MDA-MB-231 breast is -24.3% (active); in the assay on RXF 393 renal, 3.41% (active); in the assay on SF-268 CNS it was 18.9%; in the assay on SF-295 CNS, 15.4%; in the assay on SF-539 CNS, 5.68% (active); with UACC-257 melanoma, -28.5% (active). The growth in the assay with M14 melanoma is -15.7% (active).

Consider `O=C(CC(C(=O)c1ccccc1)N1CCN(Cc2ccccc2)CC1)c1ccccc1` (configuration not stated), for which the growth with NCI-H23 lung is 84%; with NCI-H226 lung, 104%; in the assay on NCI-H322M lung it was 112%; in the assay on HOP-62 NSCLC, 104%; in the assay with NCI-H460 lung it was 104%; in the assay with HOP-92 NSCLC, 80.7%. Moreover, the growth with A549/ATCC NSCLC was 98%; in the assay on 786-0 renal, 95.8%; in the assay with COLO 205 colon it was 70.3%; in the assay on DU-145 prostate, 86.2%; in the assay on K-562 leukemia, 19.5%; in the assay with MALME-3M melanoma it was 110%. The growth in the assay on MDA-MB-231 breast is 96%; in the assay with RXF 393 renal it was 95%; in the assay with SF-268 CNS, 106%; in the assay on SF-295 CNS, 109%; in the assay on SF-539 CNS, 93.8%; in the assay with UACC-257 melanoma, 93.7%. Moreover, the growth in the assay on M14 melanoma was 77.9%.

Take `Clc1ccc2[nH]cc(-c3cncn3CCc3ccccc3)c2c1`: the growth in the assay with NCI-H23 lung was 45.6%; in the assay with NCI-H226 lung it was 47.9%; in the assay with NCI-H322M lung, 65.5%; in the assay on HOP-62 NSCLC, 50.8%; in the assay with NCI-H460 lung it was 68.5%; in the assay with HOP-92 NSCLC, 28%. Further, the growth in the assay on A549/ATCC NSCLC is 59.7%; in the assay on 786-0 renal, 62.9%; in the assay with COLO 205 colon, 44.3%; in the assay with DU-145 prostate, 80.9%; with K-562 leukemia, 26.9%; in the assay with MALME-3M melanoma, 43.8%. For the same compound, the growth in the assay on MDA-MB-231 breast was 65.9%; in the assay with RXF 393 renal, 52.3%; in the assay with SF-268 CNS, 46.3%; in the assay on SF-295 CNS, 43.5%; in the assay with SF-539 CNS, 69.7%; in the assay on UACC-257 melanoma, 50.2%. Besides, the growth in the assay on M14 melanoma is 68.6%.

For `COc1cnc2c(c1)C(=O)c1c-2n(CCCN2CCC(O)CC2)c(=O)c2cc(F)ccc12`, the growth with NCI-H23 lung is -19.9% (active); with NCI-H226 lung, -83.7% (active); with NCI-H322M lung, -3.95% (active); with HOP-62 NSCLC it was -20.8% (active); with NCI-H460 lung, -44.5% (active); in the assay on HOP-92 NSCLC, -7.92% (active). The growth with A549/ATCC NSCLC was -77.5% (active); in the assay with 786-0 renal it was -45.9% (active); in the assay with COLO 205 colon, -10.9% (active); with DU-145 prostate, -8.46% (active); in the assay on K-562 leukemia, -0.117% (active); in the assay with MALME-3M melanoma, -61.9% (active). In addition, the growth in the assay on MDA-MB-231 breast is 19.9%; with RXF 393 renal, -43.1% (active); with SF-268 CNS, 9.51% (active); in the assay on SF-295 CNS, -20.7% (active); in the assay with SF-539 CNS, -17.1% (active); in the assay with UACC-257 melanoma, -16.3% (active). Moreover, in the assay with M14 melanoma, the growth was -22.4% (active).
